# KLF5 inhibitor = suppresses KLF5 promoter-driven expression; DLD-1 KLF5 promoter-luciferase reporter, luminescence; inhibition, % at 5 µM; 290,000 tested, 0.23% active; AID 1700;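 active = inhibition above a per-plate limit of that plate's mean compound inhibition plus 3 SD, cut at about 60% in these data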;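 note: 0% = DMSO wells and 100% = LY294002 at 200 µM; higher means less KLF5 promoter-driven luciferase light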
# IEC-6 tox = kills IEC-6 intestinal cells in KLF5 counter-screen | IEC-6 cytotoxicity, luminescence viability | inhibition, % at 5 µM | 290,000 tested, 0.78% active | AID 1825;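 note: 0% = plate median of test compound wells and 100% = cytotoxic reference compound wells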
# BaF3 tox = parental Ba/F3 viability inhibition as JAK2V617F counter-screen; CellTiter-Glo ATP luminescence; inhibition, % at 5.6 µM; 220,000 tested, 1.1% active;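 active = inhibition above a per-campaign cutoff, the mean inhibition of all tested compounds plus 3 SD, cut at about 27% in these data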;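 note: 0% = DMSO wells and 100% = JAK Inhibitor I control wells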
# APP 5UTR inh = APP translation inhibition; SH-SY5Y APP 5'UTR-luciferase reporter, luminescence; inhibition, % at 2 µM; AID 1285; 190,000 tested, 0.82% active;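 active = inhibition above a set limit, derived from the sample mean plus 3 SD, cut at about 45% in these data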
# Ba/F3 V617F tox = reduce viability of Ba/F3 cells dependent on JAK2V617F; Ba/F3 EpoR-JAK2V617F viability, ATP luminescence; inhibition, % at 5.6 µM; 220,000 tested, 1.1% active; AID 1446;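 active = inhibition above the campaign mean plus 3 SD over all tested compounds, cut at about 24% in these data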;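 note: cytokine-independent growth of Ba/F3 cells driven by EpoR plus mutant JAK2; 0% = DMSO-treated cells and 100% = JAK inhibitor I control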
# IEC-6 cytotox cf = IEC-6 cytotoxicity, confirmation assay; shares compounds with IEC-6 tox; IEC-6 rat intestinal epithelial viability, luminescence; inhibition, % at 5 µM; 1,900 tested, 63% active;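 note: 0% = vehicle and 100% = reference cytotoxic drug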
# Starred values were filed as active, the others as inactive; . = not tested or not shown. Sampled rows, rich in hits. Any-hit rate of the full collection: about 1.8%. Cut-off read from the data, not from the text of the source, unless noted: active = inhibition above about 22%; inactive = the rest.
SMILES,KLF5 inhibitor,IEC-6 tox,BaF3 tox,APP 5UTR inh,Ba/F3 V617F tox,IEC-6 cytotox cf
CCOC(=O)N=Nc1c2ccccc2c2nc3no[nH]c3nc12,1,100*,14,94*,4,102*
CCc1noc(C)c1C(=O)N1CCSC1=Nc1cccc(Cl)c1C,-4,0,.,.,.,.
CN(C)c1ccc(/C=C/c2ccc3c4ccccc4ccc3[n+]2-c2ccccc2)cc1,45,65*,89*,83*,101*,80*
CCCCCCn1c(Br)nc2c1c(=O)n(C)c(=O)n2C,-32,-2,3,-24,-2,.
Cc1c(Nc2cc(Cl)c3nonc3c2[N+](=O)[O-])c(=O)n(-c2ccccc2)n1C,3,96*,103*,95*,95*,9
C=CCN(CC=C)S(=O)(=O)c1ccc2nc(NC(=O)C(C)C)sc2c1,40,54*,76*,44,64*,47*
O=[N+]([O-])c1cc(S(=O)(=O)C(F)(F)F)ccc1Sc1nc2ccccc2s1,-18,-3,2,2,-3,.
CCOc1ccc(N=C2NC(=O)CS2)cc1,-7,3,.,.,.,.
COC(=O)c1ccc(C)c(NS(=O)(=O)c2ccc(OC)cc2)c1,53,87*,75*,94*,80*,59*
COc1ccccc1/C=C/C(=O)Nc1ccc2c(c1)OCCO2,-218,25*,12,-134,3,19
CC(=O)N1C(=O)/C(=C2\SC(=S)N(NS(=O)(=O)c3ccc(C)cc3)C2=O)c2ccccc21,-43,-5,7,8,0,.
COc1ccc(Nc2nc(-c3ccncc3)nc3ccccc23)cc1,-34,30*,.,.,.,19
CC(C)c1onc(C(=O)Nc2sc3c(c2C#N)CCC3)c1[N+](=O)[O-],-21,2,0,6,-3,.
C(=N\Nc1nc(Nc2ccccc2)nc(N2CCOCC2)n1)/c1c[nH]c2ccccc12,-34,86*,67*,21,78*,97*
COc1ccc(-c2cc(C(=O)O)[nH]n2)cc1OC,-20,0,-2,10,-4,.
CC(C)C[C@H](NC(=O)c1cc2cc(Cl)ccc2n1C)C(=O)N1CCC(C(=O)O)CC1,-41,-4,.,.,.,.
CCn1c(SCC(=O)Nc2ccccc2)nc2ccccc2c1=O,-6,-4,.,.,.,.
Cc1c(O)ccc2c(CN(C)Cc3ccccc3)cc(=O)oc12,-39,58*,2,.,-2,15
COc1ccc(-c2nc(C)ncc2-c2csc(C)n2)c(O)c1,-24,-4,5,15,-2,.
Cc1ccc(-n2ncc3c2CCCC3NC(=O)c2csnn2)cc1C (stereo not drawn),-17,1,.,.,.,.
CCOC(=O)c1[nH]c2c(c1C)C(=O)CC(c1ccc(OC)c(OC)c1)C2 (stereo not drawn),-12,3,2,44,-2,.
CCCCc1nnc(NC(=O)CN2C(=O)NC3(CCCCC3)C2=O)s1,-14,-1,.,.,.,.
Cc1c(C(=O)N2CCOCC2)[nH]c2c1C(=O)CC(c1ccccc1Cl)C2 (stereo not drawn),61,60*,84*,85*,85*,48*
COc1ccc(Nc2nc(-c3sc(C)nc3C)cs2)cc1,44,76*,.,.,.,56*
N=c1ccn2c(n1)OC1C(O)C(CO)OC12 (stereo not drawn),24,92*,80*,.,75*,72*
SMILES,KLF5 inhibitor,IEC-6 tox,BaF3 tox,APP 5UTR inh,Ba/F3 V617F tox,IEC-6 cytotox cf
O=C(Nc1ccccc1N1CCCC1)c1ccc([N+](=O)[O-])o1,-15,66*,.,.,.,17
CC(NC(=O)OCc1ccccc1)C(=O)NCC(=O)NC(Cc1ccc(OC(C)(C)C)cc1)C(=O)OC(C)(C)C (stereo not drawn),15,1,1,-1,-1,.
Cc1ccc(Nc2nc(N/N=C/c3c[nH]c4ccccc34)nc(N3CCOCC3)n2)cc1,-30,90*,62*,32,80*,94*
C=CCc1ccc(OCCOCCOc2cccc3cccnc23)c(OC)c1,-10,1,2,8,-3,.
COc1ccc(CCN(C)C(=O)c2cc(=O)c3ccccc3o2)cc1OC,-24,2,.,.,.,.
COc1ccc(OC)c(NC(=O)c2nc(S(=O)(=O)Cc3ccccc3)ncc2Cl)c1,45,75*,.,.,.,6
O=C(Nc1ccc(F)cc1)c1nc(S(=O)(=O)Cc2ccccc2)ncc1Cl,18,91*,.,.,.,12
Nc1cc(=O)[nH]c(SCC(=O)N2CCCCC2)n1,-58,-5,-2,4,-2,.
N=c1c(C(=O)NCC2CCCO2)cc2c(=O)n3ccccc3nc2n1Cc1ccccc1Cl (stereo not drawn),-30,30*,.,.,.,24*
CN(C)CCN(C(=O)CCS(=O)(=O)c1ccccc1)c1nc2c(F)cccc2s1,-18,3,.,.,.,.
Cc1[nH]n(-c2ccc(Br)cc2)c(=O)c1/C=N/NC(=O)c1ccccc1,44,65*,.,.,.,60*
